Source: the supplement of paper PMC10646978
± gives the standard deviation.

What was measured:
Details in all cases: modulator concentration 10 µM
[1] = tested on: RAW-Dual (murine macrophage reporter line); experiment: NF-kB reporter (SEAP) activity fold change vs agonist alone; higher = enhanced NF-kB activity
How it was run: (§1)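 In 384-well plates holding 50 000 RAW-Dual murine macrophage reporter cells per well, compound at 10 μM final was pre-incubated for 1 hour at 37 °C, after which a PRR agonist was added overnight. Supernatant SEAP read with QUANTI-Blue at 620 nm absorbance reported NF-κB, and Lucia luciferase read with QUANTI-Luc luminescence reported IRF. Fold change values come from dividing each reporter signal by the mean of agonist-only control wells on the same plate, averaged over replicate plates with propagated errors.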

[2] = tested on: RAW-Dual (murine macrophage reporter line); experiment: IRF reporter (Lucia luciferase) activity fold change vs agonist alone; higher = enhanced IRF activity
How it was run: as §1

[3] = tested on: RAW-Dual (murine macrophage reporter line); experiment: viability score (confluency relative to resting cells, overnight) (fraction); higher = more viable, active = viable (0.7 or more)
How it was run: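 Compound was added at a final 10 μM to RAW-Dual macrophages in 384-well plates and left overnight. Confluency was imaged with IncuCyte, and two masks were generated in IncuCyte software over all imaged wells. Each viability score is confluency relative to resting cells, and a compound met the cutoff only when both masks were above 70% of resting cells.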

[4] = agonist: CpG ODN 1826 0.5 ug/mL

| Structure (SMILES) | NF-kB reporter [1, 4] | NF-kB reporter ([1]; agonist: LPS 0.1 ug/mL) | NF-kB reporter ([1]; agonist: MPLA […]) | IRF reporter ([2]; agonist: 3'3'-cGAMP 10 ug/mL) | IRF reporter ([2]; agonist: LPS 0.1 ug/mL) | IRF reporter ([2]; agonist: MPLA […]) | viability score [3] |
| --- | --- | --- | --- | --- | --- | --- | --- |
| Cc1cccc(C(=O)N2CCCC(c3nnc(CC(C)(C)C)o3)C2)c1 (stereo not drawn) | 0.877 ± 0.037 | 0.942 ± 0.16 | 1.35 ± 0.08 | 0.924 ± 0.043 | 1.33 ± 0.3 | 1.36 ± 0.47 | 0.944 (active) |
| O=C(COc1ccc(Cl)cc1)Nc1ccc(OC(F)(F)F)cc1 | 1.03 ± 0.069 | 1 ± 0.078 | 0.943 ± 0.043 | 0.989 ± 0.072 | 0.973 ± 0.1 | 0.88 ± 0.18 | 0.993 (active) |
| O=C(NC1CC2CCC1C2)c1ccccc1 (stereo not drawn) | 0.907 ± 0.09 | 0.994 ± 0.081 | 0.972 ± 0.046 | 1.02 ± 0.11 | 1.01 ± 0.13 | 0.869 ± 0.15 | 0.995 (active) |
| COc1ccc(C2Nc3ccc(C(=O)c4ccccc4)cc3NC3=C2C(=O)CCC3)c(OC)c1 (stereo not drawn) | 0.77 ± 0.06 | 0.844 ± 0.04 | 1.08 ± 0.095 | 0.933 ± 0.047 | 1.41 ± 0.11 | 1.58 ± 0.17 | 1.01 (active) |
| CCOC(=O)C(CCCOc1c(C)cc(Cl)cc1C)C(=O)OCC | 0.961 ± 0.078 | 0.909 ± 0.069 | 1.08 ± 0.086 | 0.985 ± 0.04 | 0.95 ± 0.045 | 1.22 ± 0.17 | 0.997 (active) |
| Cc1c(N=Cc2cc([N+](=O)[O-])ccc2O)c(=O)n(-c2ccccc2)n1C | 0.911 ± 0.055 | 0.995 ± 0.061 | 0.907 ± 0.089 | 0.917 ± 0.03 | 1.34 ± 0.15 | 1.18 ± 0.2 | 0.999 (active) |
| COC(=O)Nn1cnnc1 | 1.03 ± 0.17 | 1.08 ± 0.087 | 0.97 ± 0.095 | 0.984 ± 0.025 | 1.25 ± 0.22 | 1.39 ± 0.24 | 1 (active) |
| COC(=O)Nc1nc2cc(C(=O)c3cccs3)ccc2[nH]1 [Prestw-100] | 2.4 ± 0.14 | 1.31 ± 0.094 | 1.98 ± 0.13 | 0.101 ± 0.0035 | 1.86 ± 0.18 | 2.05 ± 0.19 | 0.715 (active) |
| CC(C)COc1ccc(CNC(=O)N(Cc2ccc(F)cc2)C2CCN(C)CC2)cc1.CC(C)COc1ccc(CNC(=O)N(Cc2ccc(F)cc2)C2CCN(C)CC2)cc1.O=C(O)[C@H](O)[C@@H](O)C(=O)O | 0.136 ± 0.016 | 0.384 ± 0.16 | 0.129 ± 0.012 | 0.0542 ± 0.025 | 0.528 ± 0.31 | 0.03 ± 0.0028 | 0.0597 (inactive) |
| COc1cccc(-c2ccc(NC(=O)C3=C(C(=O)O)CCC3)c(F)c2)c1 | 0.954 ± 0.25 | 0.806 ± 0.088 | 1.01 ± 0.088 | 2.42 ± 0.23 | 2.04 ± 0.35 | 1.38 ± 0.24 | 0.91 (active) |
| CCOc1ccccc1O[C@H](c1ccccc1)[C@H]1CNCCO1.CS(=O)(=O)O | 0.873 ± 0.095 | 0.979 ± 0.061 | 1.03 ± 0.055 | 0.82 ± 0.045 | 0.905 ± 0.15 | 0.897 ± 0.074 | 0.99 (active) |
| CC1CC(=CC=CN(C)C)C(=O)C(=CC=CN(C)C)C1 (stereo not drawn) | 1.04 ± 0.17 | 1 ± 0.085 | 0.917 ± 0.099 | 0.888 ± 0.043 | 1.22 ± 0.23 | 1.32 ± 0.28 | 1 (active) |
| CCc1cc(=O)oc2c(C)c(OCC(=O)c3ccc(OC)cc3)ccc12 | 0.804 ± 0.066 | 0.837 ± 0.039 | 1.06 ± 0.11 | 0.925 ± 0.062 | 1.45 ± 0.084 | 1.62 ± 0.14 | 1.01 (active) |
| CN1CCc2c(sc3[nH]c(=S)n(CCc4ccccc4)c(=O)c23)C1 | 0.753 ± 0.063 | 0.814 ± 0.042 | 0.967 ± 0.11 | 0.778 ± 0.042 | 1.28 ± 0.083 | 1.39 ± 0.17 | 1.01 (active) |
